Holding throughout (experiment): growth (OD600 after 10 h); higher = more growth (less inhibition)
Test [1] has as its system E. coli TESEC Alr+ wild-type control. The following applies: compound 0.1 mM; raw OD600 reference: median of DMSO wells 0.241, cell-free background 0.041. The procedure:
(§1)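 TESEC Mtb Alr E. coli, or the Alr+ wild-type control, in 384-well plates with Prestwick library compounds at 0.1 mM and 1% DMSO, across arabinose induction levels of 1E3 to 1E7 nM. Growth is read as OD600 after 10 h at 37 °C in triplicate biological replicates.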

Test [2] has as its system E. coli TESEC Mtb Alr. The settings on record: compound 0.1 mM. The procedure: as §1
Another test relates to E. coli TESEC Mtb Asd. The settings on record: compound 0.1 mM. The procedure:
(§2)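 TESEC E. coli strains in which the native enzyme is deleted and replaced by arabinose-inducible Mtb Asd, DapB, CysH or TrpD, each grown in its selective medium. Strains were screened against the Prestwick library at 0.1 mM and 1% DMSO in 384-well format at low and high arabinose induction. Growth is read as OD600 after 10 h in triplicate.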

The test system of test [3] is E. coli TESEC Alr+ wild-type control. The following applies: compound 0.1 mM; raw OD600 reference: median of DMSO wells 0.49, cell-free background 0.052. The procedure:
(§3)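 TESEC Mtb Alr E. coli (ΔaraC ΔtolC ΔentC Δalr ΔdadX, arabinose-inducible Mtb Alr) or the Alr+ wild-type control strain, grown in defined M9-fructose medium without D-alanine in 96-well plates with Prestwick library compounds at 0.1 mM and 1% DMSO. Low Alr induction is 0.1 µM arabinose and high induction is 10 mM arabinose.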

The subject of test [4] is E. coli TESEC Mtb Alr. The settings on record: compound 0.1 mM. The procedure:
as §3
The source holds these as a separate data set.

The test system of the next test is E. coli TESEC Mtb DapB. The settings on record: compound 0.1 mM. The procedure:
as §2

[5] abbreviates: arabinose 1000 nM, raw OD600 reference: median of DMSO wells 0.294, cell-free background 0.041.
[6] abbreviates: arabinose 10000 nM, raw OD600 reference: median of DMSO wells 0.264, cell-free background 0.041.
The mark [7] stands for this setting: arabinose 100000 nM, raw OD600 reference: median of DMSO wells 0.201, cell-free background 0.041.
Where [8] appears, read: arabinose 1000000 nM, raw OD600 reference: median of DMSO wells 0.193, cell-free background 0.041.
[9] abbreviates: arabinose 10000000 nM, raw OD600 reference: median of DMSO wells 0.146, cell-free background 0.041.
[10] abbreviates: arabinose induction (level): High, raw OD600 reference: median of DMSO wells 0.331, cell-free background 0.041.
[11] abbreviates: arabinose induction (level): Low, raw OD600 reference: median of DMSO wells 0.417, cell-free background 0.041.
[12] abbreviates: arabinose 100 nM, raw OD600 reference: median of DMSO wells 0.413, cell-free background 0.052.
[13] abbreviates: arabinose 10000000 nM, raw OD600 reference: median of DMSO wells […], cell-free background 0.052.
Setting [14] is: arabinose induction (level): High, raw OD600 reference: median of DMSO wells […], cell-free background 0.041.
The mark [15] stands for this setting: arabinose induction (level): Low, raw OD600 reference: median of DMSO wells 0.227, cell-free background 0.041.

Counter-ions that a name gives are not always drawn. ± gives the standard deviation of the averaged measurements.

For the molecule `CC(C)(N)Cc1ccccc1` [Phentermine hydrochloride], the growth in test [1] stood at 0.232 ± 0.0076; with E. coli TESEC Mtb Alr [2] (setting [5]), 0.288 ± 0.017; in the test on E. coli TESEC Mtb Alr [2] (setting [6]), 0.273 ± 0.0063; in the test on E. coli TESEC Mtb Alr [2] (setting [7]), 0.199 ± 0.033; in the test on E. coli TESEC Mtb Alr [2] (setting [8]), 0.193 ± 0.0084; with E. coli TESEC Mtb Alr [2] (setting [9]), 0.138 ± 0.0031. Besides, the growth in the test on E. coli TESEC Mtb Asd (setting [10]) amounted to 0.318 ± 0.043; in the test with E. coli TESEC Mtb Asd (setting [11]) it was 0.297 ± 0.017; in test [3], 0.603 ± 0.13; with E. coli TESEC Mtb Alr [4] (setting [12]) it was 0.413 ± 0.014; in the test on E. coli TESEC Mtb Alr [4] (setting [13]), 0.36 ± 0.0095.

In the case of `C1CCc2nnnn2CC1` [Pentylenetetrazole], the growth amounted to 0.255 ± 0.011 in test [1]; 0.282 ± 0.018 with E. coli TESEC Mtb Alr [2] (setting [5]); 0.275 ± 0.0089 in the test with E. coli TESEC Mtb Alr [2] (setting [6]); 0.233 ± 0.021 in the test on E. coli TESEC Mtb Alr [2] (setting [7]); 0.187 ± 0.0053 in the test on E. coli TESEC Mtb Alr [2] (setting [8]); 0.141 ± 0.007 with E. coli TESEC Mtb Alr [2] (setting [9]). Besides, the growth in the test on E. coli TESEC Mtb Asd (setting [10]) stood at 0.402 ± 0.0048; with E. coli TESEC Mtb Asd (setting [11]), 0.431 ± 0.017; in the test with E. coli TESEC Mtb DapB (setting [14]), 0.227 ± 0.037; with E. coli TESEC Mtb DapB (setting [15]), 0.274 ± 0.11; in the test on E. coli TESEC Mtb Alr [4] (setting [12]), 0.408 ± 0.011; in the test with E. coli TESEC Mtb Alr [4] (setting [13]), 0.367 ± 0.022.

On to `C[C@]12C[C@H]3S[C@H]3C[C@@H]1CC[C@@H]1[C@@H]2CC[C@]2(C)[C@@H](O)CC[C@@H]12` [Epitiostanol], for which the growth worked out at 0.248 ± 0.0036 in test [1]; 0.291 ± 0.012 in the test with E. coli TESEC Mtb Alr [2] (setting [5]); 0.281 ± 0.0097 in the test on E. coli TESEC Mtb Alr [2] (setting [6]); 0.144 ± 0.011 with E. coli TESEC Mtb Alr [2] (setting [7]); 0.15 ± 0.013 in the test on E. coli TESEC Mtb Alr [2] (setting [8]); 0.136 ± 0.0072 in the test on E. coli TESEC Mtb Alr [2] (setting [9]). Besides, the growth with E. coli TESEC Mtb Asd (setting [10]) came to 0.162 ± 0.018; in the test on E. coli TESEC Mtb Asd (setting [11]), 0.337 ± 0.098; in the test with E. coli TESEC Mtb Alr [4] (setting [12]), 0.413 ± 0.014; in the test with E. coli TESEC Mtb Alr [4] (setting [13]), 0.265 ± 0.015.

On to `COP(=O)(OC)C(O)C(Cl)(Cl)Cl` (configuration not stated) [Trichlorfon], for which the growth in test [1] stood at 0.249 ± 0.0088; in the test with E. coli TESEC Mtb Alr [2] (setting [5]) it was 0.293 ± 0.0065; with E. coli TESEC Mtb Alr [2] (setting [6]) it was 0.248 ± 0.0076; in the test with E. coli TESEC Mtb Alr [2] (setting [7]) it was 0.199 ± 0.015; with E. coli TESEC Mtb Alr [2] (setting [8]), 0.181 ± 0.0066; in the test on E. coli TESEC Mtb Alr [2] (setting [9]), 0.146 ± 0.0059. Also, the growth with E. coli TESEC Mtb Asd (setting [10]) worked out at 0.348 ± 0.072; with E. coli TESEC Mtb Asd (setting [11]) it was 0.363 ± 0.079; in the test with E. coli TESEC Mtb DapB (setting [14]), 0.208 ± 0.028; in the test with E. coli TESEC Mtb DapB (setting [15]), 0.272 ± 0.071; with E. coli TESEC Mtb Alr [4] (setting [12]) it was 0.412 ± 0.012; in the test on E. coli TESEC Mtb Alr [4] (setting [13]) it was 0.257 ± 0.17.

Consider `CCCC[N+]1(C)[C@@H]2CC(OC(=O)[C@H](CO)c3ccccc3)C[C@H]1[C@@H]1O[C@@H]12` (some centres not stated) [Butylscopolammonium (n-) bromide], for which the growth in test [1] worked out at 0.225 ± 0.0045; with E. coli TESEC Mtb Asd (setting [10]), 0.372 ± 0.073; with E. coli TESEC Mtb Asd (setting [11]), 0.412 ± 0.034; in the test on E. coli TESEC Mtb DapB (setting [14]), 0.216 ± 0.011; in the test with E. coli TESEC Mtb DapB (setting [15]), 0.232 ± 0.015; in the test with E. coli TESEC Mtb Alr [4] (setting [12]) it was 0.405 ± 0.0075. Further, in the test on E. coli TESEC Mtb Alr [4] (setting [13]), the growth is 0.338 ± 0.021.

Turning to `CN1[C@@H]2CC[C@H]1C[C@@H](OC1c3ccccc3CCc3ccccc31)C2` [Deptropine citrate], the growth in test [1] amounted to 0.046 ± 0.0008; with E. coli TESEC Mtb Alr [2] (setting [5]) it was 0.041 ± 0.0014; with E. coli TESEC Mtb Alr [2] (setting [6]), 0.03993 ± 0.00025; with E. coli TESEC Mtb Alr [2] (setting [7]), 0.043 ± 0.001; with E. coli TESEC Mtb Alr [2] (setting [8]), 0.0411 ± 0.0015; in the test with E. coli TESEC Mtb Alr [2] (setting [9]), 0.04267 ± 0.00021. In addition, the growth in the test on E. coli TESEC Mtb Asd (setting [10]) worked out at 0.0939 ± 0.05; with E. coli TESEC Mtb Asd (setting [11]), 0.0858 ± 0.012; in the test with E. coli TESEC Mtb Alr [4] (setting [12]), 0.392 ± 0.0043; in the test on E. coli TESEC Mtb Alr [4] (setting [13]), 0.0701 ± 0.03.

Regarding `CC(O)(CS(=O)(=O)c1ccc(F)cc1)C(=O)Nc1ccc(C#N)c(C(F)(F)F)c1` (configuration not stated) [Bicalutamide], the growth was 0.154 ± 0.0054 in test [1]; 0.216 ± 0.027 in the test on E. coli TESEC Mtb Asd (setting [10]); 0.253 ± 0.017 in the test with E. coli TESEC Mtb Asd (setting [11]); 0.397 ± 0.018 in the test on E. coli TESEC Mtb Alr [4] (setting [12]); 0.232 ± 0.054 in the test with E. coli TESEC Mtb Alr [4] (setting [13]).

Source of the values: the supplement of paper PMC9262897, “Low-cost anti-mycobacterial drug discovery using engineered E. coli” (Nature Communications, 2022).
